Rows were chosen to be rich in hits. Some 2.3% of all compounds tested hit in one or more screens of this group.
Rce1 inhib = blocks yeast Ras-converting enzyme; Q03530; yeast membranes, quenched prenylated peptide cleavage fluorescence; calls only; 290,000 tested, 0.27% active; AID 2563;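 active = fall in fluorescence gain of 50% or more versus controls, with final raw signal at or below 3038400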
DNA FID counter = counter-screen for HCV NS3 helicase inhibitors: DNA intercalator displacement. DNA fluorescent intercalator displacement, fluorescence. inhibition, % at 7.9 µM. 290,000 tested, 0.17% active. AID 1845; in the data active = inhibition above about 37%;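 also: higher means more ethidium bromide displaced from hairpin DNA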
Kir21 inh = inhibitors of mouse Kir2.1 inward-rectifier potassium channel | P35561 | AID 1672 | HEK293-Kir2.1, FluxOR thallium flux fluorescence; hits give low values | B-score at 10 µM | 310,000 tested, 0.85% active;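 active = fluorescence ratio B-score at or below minus 3 SD of library scores, with starting-brightness B-score within 2 SD, cut at about -4.2 in these data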;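 also: channel flux triggered by added potassium and thallium sulfate stimulus; B-score of peak minus minimum fluorescence over baseline after thallium stimulus; more negative B-score means stronger Kir2.1 block with less thallium influx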
Target sequence (P35561 whole entry, looked up): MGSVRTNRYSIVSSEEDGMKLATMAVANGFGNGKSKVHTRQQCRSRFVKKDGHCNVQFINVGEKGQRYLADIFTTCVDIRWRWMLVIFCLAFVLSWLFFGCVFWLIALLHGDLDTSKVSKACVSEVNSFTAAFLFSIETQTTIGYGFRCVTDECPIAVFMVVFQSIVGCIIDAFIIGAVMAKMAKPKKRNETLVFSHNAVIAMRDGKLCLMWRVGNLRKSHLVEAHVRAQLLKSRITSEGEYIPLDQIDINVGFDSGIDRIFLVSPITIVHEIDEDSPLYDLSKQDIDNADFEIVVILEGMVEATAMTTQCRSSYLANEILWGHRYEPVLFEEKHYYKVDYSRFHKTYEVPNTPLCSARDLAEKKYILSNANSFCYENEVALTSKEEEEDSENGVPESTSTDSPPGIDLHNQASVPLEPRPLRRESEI
PfM18AAP inh = blocks P. falciparum M18 aspartyl aminopeptidase; recombinant PfM18AAP, H-Glu-NHMec fluorogenic cleavage; 290,000 tested, 1.2% active; AID 1822; inhibition, % at 7.35 µM;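 active = inhibition above the campaign mean inhibition over all tested compounds plus 3 SD, cut at about 28% in these data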
Each line names hits and unclear results; the compound was inactive in the other large screens.

COCCNc1nc(CSc2ccccc2)nc2sc(C)c(C)c12	none
COc1ccc(/C(C)=N/Nc2ccc(C(=O)O)cc2)c(OC)c1	PfM18AAP inh 29
C#CCOCCOCCOCCNc1nc(N2CCN(C(=O)[C@H](Cc3cc4ccccc4[nH]3)n3cc([C@@H](N)C(C)CC)nn3)CC2)nc(N2CCN(C(=O)[C@H](CCCCN)n3cc([C@@H](N)CC(C)C)nn3)CC2)n1 (some centres not stated)	DNA FID counter 44
O=C(/C=C/c1cc(Br)ccc1O)c1ccco1	Kir21 inh -5.9
CN(C)CCN(C)Cc1ccccc1Sc1cccc2ccccc12	Kir21 inh -7.1
COc1cc(CNCCNC(=O)c2nonc2N)ccc1OCc1ccc(Cl)cc1	Kir21 inh -6.7
O=c1c(-c2nnc(SCc3ccc(Cl)c(Cl)c3)o2)cccn1Cc1ccccc1	Rce1 inhib active
CC(NC(=O)COC(=O)C1CCN(c2ccc(C(F)(F)F)cn2)CC1)c1ccc(Br)cc1 (configuration not stated)	none
C=CCc1cc(Cl)ccc1OCCN(C)C	none
COc1ccc(NC(=O)CN(C)C(=O)CNC(=O)c2ccc3c(c2)OCO3)cc1	none (no result: DNA FID counter, PfM18AAP inh)
O=C(c1ccc(O)cc1)c1ccc(O)cc1O	none
O=S(=O)(Nc1ncccn1)c1ccc(Cl)cc1	none (no result: Rce1 inhib)
N#CC1=C(SCc2ccccc2)NC(=O)CC1c1ccc(O)cc1 (configuration not stated)	Kir21 inh -4.4, PfM18AAP inh 29
c1ccc(-c2nc(NCCCN3CCOCC3)c3ccccc3n2)cc1	DNA FID counter 55
CC1CCC2C(=O)N(c3cccc(OS(=O)(=O)c4ccccc4)c3)C(=O)C2C1 (configuration not stated)	none
Cc1cccc2sc(NNC(=O)c3cc(-c4cccs4)nc4ccccc34)nc12	PfM18AAP inh 31
Cc1cccc(OCc2n(CC(=O)OC3CC(C)CCC3C(C)C)c3ccccc3[n+]2C)c1 (configuration not stated)	Kir21 inh -13 (no result: Rce1 inhib)
COc1ccc(-n2nc(C(=O)NCC(=O)N(C)Cc3ccccc3)c3ccccc3c2=O)cc1	Rce1 inhib active
CCn1c(=O)[nH]c2cc(C(=O)Nc3cc(C)cc(C)c3)ccc2c1=O	none
COc1ccccc1OCCCCN1CCC(C)CC1	none
CC1CC(C)CN(C(=O)C2CCN(S(=O)(=O)c3cccs3)CC2)C1 (configuration not stated)	none
COc1ccccc1NC(=S)NCCc1c[nH]c2ccccc12	Kir21 inh -6.26
COc1cc(CNCc2ccccn2)ccc1OCc1cccc(Cl)c1	Kir21 inh -7.6
Cc1[nH]c(=S)[nH]c(=O)c1Cc1ccccc1	PfM18AAP inh 31 (no result: Rce1 inhib)
C=CCOc1ccc(CN(C)CC(=O)Nc2ccc3c(c2)CCC3)cc1	DNA FID counter 37
CN(C)c1ccc(/C=C/c2cccc[n+]2[O-])cc1	none (no result: Rce1 inhib)
Cc1ccc(N2NC(=O)/C(=C\c3cc4c(cc3[N+](=O)[O-])OCO4)C2=O)cc1C	Kir21 inh -6.5
COc1ccc2cc(C(=O)C3CCCN(C(=O)c4ccnn4C)C3)ccc2c1 (configuration not stated)	none
CN(CCOc1ccc(Cl)c(Cl)c1)Cc1ccccc1	none
CN(Cc1ccccc1)S(=O)(=O)c1cccs1	none
OC(CNC1CCCCC1)COCCOc1ccc(Br)cc1 (configuration not stated)	Kir21 inh -4.3
O=C(c1cc(-c2ccncc2)nc2ccccc12)N1CCN(c2ccccn2)CC1	none
N#Cc1c(N2CCN(C(=O)c3ccccc3)CC2)nc(-c2ccccc2)c2c1CCCC2	Rce1 inhib active
COc1cc(CNC2CCCCCCC2)cc(Cl)c1OC	none
OC(COCCOc1ccc(Br)cc1)CN1CCN(Cc2ccccc2)CC1 (configuration not stated)	Kir21 inh -7.4
Cc1ccccc1-n1c(-c2ccncc2)n[nH]c1=S	none (no result: DNA FID counter, PfM18AAP inh)
Cc1cc(C(=O)Nc2ncn(Cc3ccc(F)cc3)n2)ccc1[N+](=O)[O-]	PfM18AAP inh 30.9
N=C1SCC(=O)N1c1ncc(Cc2ccc(F)cc2)s1	none
Cc1ccc(/C=C2\SC(=S)N(c3cccnc3)C2=O)o1	PfM18AAP inh 31
CCC(C(=O)c1ccccc1)P(=O)(NN)c1ccccc1 (configuration not stated)	none
O=C(CSc1ccccc1)N(c1ccc(Br)cc1)c1nccs1	Kir21 inh -5.22
O=C(c1cn(-c2ccccc2)nc1-c1cccs1)N1CCOCC1	none
Cc1ccc(-c2nc(Nc3ccc(N4CCOCC4)cc3)c3ccccc3n2)cc1	Rce1 inhib active
O=C(NCCCO)c1ccc2nc(-c3ccco3)c(-c3ccco3)nc2c1	PfM18AAP inh 29 (no result: Rce1 inhib, Kir21 inh)
CCOc1ccc(NS(=O)(=O)c2ccc(-c3coc(C)n3)cc2)cc1	none
CSc1cccc(N2CC(C(=O)N(Cc3nnc(-c4ccccc4Cl)o3)C3CC3)CC2=O)c1 (configuration not stated)	none
COc1ccc(Br)cc1CN(C)CC(O)COc1ccc(Br)cc1 (configuration not stated)	Kir21 inh -6.51
O=C1c2cccc([N+](=O)[O-])c2C(=O)N1CCO	none (no result: Rce1 inhib)
Cc1ccc(-c2csc(=Nc3cccnc3)n2CCCn2ccnc2)cc1C	Kir21 inh -4.5
O=c1c2oc3nc4c(cc3c2ncn1CCCc1ccccc1)CCCC4	none
CCCCOc1ccc(C(=O)N2CCNC(=O)C2)cc1	none
Cc1ccc(C)c(CSC2=NCCN2S(=O)(=O)c2ccccc2)c1	none
COc1ccc(-n2ccnc(SCC(=O)NCc3ccc(C)cc3)c2=O)cc1Cl	none (no result: DNA FID counter, PfM18AAP inh)
O=C(CN1CCC(C(O)(c2ccccc2)c2ccccc2)CC1)Nc1ccccc1	Kir21 inh -4.8 (no result: Rce1 inhib)
CC1(CCC(=O)N2CCCC(Nc3ccc(F)cc3)C2)CC1 (configuration not stated)	Kir21 inh -6.1
CN(CCCS(=O)(=O)[O-])c1ccc(/C=C/c2ccc3ccccc3[n+]2C)cc1	none
COc1ccc(CN(C)C(=O)c2cccc(Oc3ccccc3)c2)c(OC)c1OC	Kir21 inh -4.87
N=c1c2c(-c3ccccc3)c(-c3ccccc3)n(Cc3ccco3)c2ncn1CCN1CCOCC1	Kir21 inh -5.3
CC1CCC(C(C)C)C(OC(=O)Cn2c(-c3ccccc3)[n+](C)c3ccccc32)C1 (configuration not stated)	Kir21 inh -7.6
N#CC(c1ccccc1)C1CCN(Cc2ccccc2)CC1 (configuration not stated)	Kir21 inh -5.18
Nc1nonc1C(=O)NCCNCc1cc(Br)ccc1OCc1ccccc1F	DNA FID counter 40
Cc1ccc(F)c(N=Cc2c(O)c3ccccc3oc2=O)c1	none
CN=CC1=C(O)c2ccccc2C1=O	none
CCOC(=O)C1CCCN(C(=O)C(C)Oc2ccc(Cl)cc2Cl)C1 (configuration not stated)	Kir21 inh -4.71 (no result: Rce1 inhib)
CN1CCCN(C(=O)c2cc(-c3ccc(Cl)c(Cl)c3Cl)nc3ccccc23)CC1	Kir21 inh -4.8
COc1cc(NC(=O)c2cccs2)c(OC)cc1NC(=O)Nc1ccc(F)cc1	none
COc1ccc(NC(=S)Nc2ccc3snnc3c2)cc1	PfM18AAP inh 30.3
CCN(Cc1ccccc1)S(=O)(=O)c1ccc(OC)c2ncccc12	none
CCN(CCNC(=O)C1CCN(S(C)(=O)=O)CC1)c1ccccc1	none
Cc1cc(NC(=O)CSc2nc3c(c(=O)n2C)SCC3)no1	none
O=C1ON=C(c2ccccc2)/C1=C/c1ccc(O)cc1	Kir21 inh -6.8
Cc1[nH]c2ccccc2c1C(=O)CN1CCN(C/C=C/c2ccccc2)CC1	none
Cc1cccc(CCN=c2c([N+](=O)[O-])nn(-c3ccccc3)n2O)c1	Kir21 inh -4.26

Screening results: PubChem BioAssay, several laboratories
